Assay results published in PubChem BioAssay (Tox21).
Inconclusive results are not listed. Active and inactive are the calls of the source. Unless noted, the call rests on the fitted dose curve.

What was measured:
[1] = Nuclear factor erythroid 2-related factor 2/antioxidant responsive element (Nrf2/ARE) small molecule agonists: qHTS cell viability counter screen in human keratinocytes (AID 1919968; active means well fitted curve in the direction sought with a large enough effect in the repeat runs; an effect the other way counts as inactive or inconclusive; further: nearly all actives have a fitted effect of over 55% in size)
How it was run: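 Parallel cytotoxicity read: KeratinoSens HaCaT cells, compound treatment 23 h, viability by CellTiter-Fluor fluorescence 1 h post-reagent.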

[2] = Nuclear factor erythroid 2-related factor 2/antioxidant responsive element (Nrf2/ARE) small molecule agonists: luciferase reporter gene qHTS assay in human keratinocytes (AID 1919969); further: nearly all actives have a fitted effect of over 35% in size; further: potency means the concentration at half of the fitted maximal effect
[3] = target: Gonadotropin-releasing hormone receptor (Homo sapiens) (UniProt P30968); experiment: Human gonadotropin-releasing hormone receptor (GnRHR) small molecule agonists, calcium flux assay in GnRHR-HEK293 cells (AID 1920063); further: nearly all actives have a fitted effect of over 35% in size
How it was run: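 Calcium flux, agonist mode, human GnRHR stably integrated in HEK293; dye 1 h at 37 C before compound; Ex/Em=480/540 kinetic read, 3 min; 15 concentrations, triplicate.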

[4] = G protein-coupled receptor (GPCR) small molecule agonists, calcium flux assay: HEK293 wild type cell line counter screen (AID 1920065)
How it was run: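 Non-specific calcium responders were flagged by adding DMSO-dissolved compounds to dye-loaded cells and reading 480/540 nm fluorescence each second for 3 min; ATP served as positive control.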

[5] = p53 small molecule agonists, cell-based qHTS assay with human liver microsomes (AID 1963577)
How it was run: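 Fluorescence of the beta-lactamase reporter in p53RE-bla cells, detected with LiveBLAzer substrate (2 h, room temperature, dark), served as the read-out after 16 h compound exposure at 37 C with human liver microsomes and NADPH, each 0.5 mg/mL final.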

[6] = p53 small molecule agonists, cell-based qHTS assay with rat liver microsomes (AID 1963578)
How it was run: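 Cells carrying a p53 response element–beta-lactamase reporter were plated and rested 5 h, then dosed with compound in DMSO plus rat liver microsomes and NADPH, each at 0.5 mg/mL final. After 16 h at 37 C, LiveBLAzer substrate was added for 2 h.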

[7] = p53 small molecule agonists, cell-based qHTS assay with human liver microsomes: qHTS cell viability counter screen (AID 1963579); further: nearly all actives have a fitted effect of over 45% in size
How it was run: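 Cytotoxicity counter screen: p53RE-bla, 4,000 cells/well; 5 h settle, 37 C/5% CO2; cpd + HLM 0.5 mg/mL + NADPH 0.5 mg/mL (final); 16 h, 37 C; CellTiter-Glo, 30 min RT, luminescence.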

[8] = p53 small molecule agonists, cell-based qHTS assay with rat liver microsomes: qHTS cell viability counter screen (AID 1963580); further: nearly all actives have a fitted effect of over 45% in size
How it was run: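 Rat liver microsome (0.5 mg/mL final) and NADPH (0.5 mg/mL final) co-incubation with compounds for 16 h at 37 C on HCT-116 p53RE-bla cells; cytotoxicity taken from intracellular ATP luminescence.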

[9] = p53 small molecule agonists, cell-based qHTS assay: qHTS cell viability counter screen (AID 1963581); further: nearly all actives have a fitted effect of over 45% in size
How it was run: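 Multiplexed with the reporter read, a CellTiter-Glo step (30 min, room temperature) gauges ATP-based viability of HCT-116 p53RE-bla cells after 16 h compound incubation at 37 C.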

[10] = p53 small molecule agonists, cell-based qHTS assay (AID 1963582; active means well fitted activation curve with a large enough effect in the signal ratio in the repeat runs, not every such curve was filed as active; the % refers to the signal ratio)
How it was run: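 Beta-lactamase reporter cells (p53RE-bla) treated with compounds for 16 h at 37 C; FRET substrate, 2 h, room temperature; fluorescence intensity.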

[11] = target: 5-hydroxytryptamine receptor 2A (Homo sapiens) (UniProt P28223); experiment: 5-hydroxytryptamine receptor 2A (HTR2A) small molecule agonists, cell-based qHTS assay (AID 1963587); further: nearly all actives have a fitted effect of over 30% in size
How it was run: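 Kinetic calcium-flux fluorescence (2 min, 1 sec intervals) after compound addition in agonist mode. HTR2A-CHO cells were cultured 18 h, then dye-loaded 1 h at 37 C.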

[12] = target: Muscarinic acetylcholine receptor M1 (Homo sapiens) (UniProt P11229); experiment: Cholinergic receptor muscarinic 1 (CHRM1) small molecule antagonists, cell-based qHTS assay (AID 1963588); further: nearly all actives have a fitted effect of over 40% in size
How it was run: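 Compounds were tested at 15 concentrations in three independent runs. Dye-loaded CHRM1-CHO cells were exposed 5 min at room temperature before stimulation by acetylcholine added at 50nM. Intracellular calcium was read kinetically on FDSS for 3 min.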

[13] = target: Muscarinic acetylcholine receptor M1 (Homo sapiens) (UniProt P11229); experiment: Cholinergic receptor muscarinic 1 (CHRM1) small molecule agonists, cell-based qHTS assay (AID 1963589); further: nearly all actives have a fitted effect of over 35% in size
How it was run: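 qHTS, 15-point titration, 3 independent runs: compounds pin-transferred onto dye-loaded CHRM1-CHO cells (human M1), calcium fluorescence followed every second to detect agonism.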

[14] = cAMP Responsive Elements (CRE) small molecule agonists, cell-based qHTS assay (AID 1963590)
How it was run: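 Quantitative HTS for CRE agonists: HEK 293T CRE-bla cells, overnight plating, 3 h compound incubation at 37 C/5% CO2, then 2 h room-temperature LiveBLAzer B/G FRET substrate loading.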

[15] = cAMP Responsive Elements (CRE) small molecule antagonists, cell-based qHTS assay (AID 1963591; active means well fitted inhibition curve with a large enough effect in the signal ratio in the repeat runs, not every such curve was filed as active; the % refers to the signal ratio)
How it was run: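 Fluorescence intensity from cleaved LiveBLAzer B/G substrate (2 h, room temperature) quantified CRE-bla activity in HEK 293T cells exposed 3 h to compound with 0.25 uM final NKH477.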

[16] = target: Beta-2 adrenergic receptor (Homo sapiens) (UniProt P07550); experiment: Adrenergic beta2 receptor (ADRB2) small molecule antagonists, cell-based qHTS assay (AID 1963592); further: series mostly up to about 92 µM; nearly all actives have a fitted effect of over 50% in size
How it was run: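 Assay format: CHO-ADRB2 cells, 18-20hr seeding at 37C/5% CO2, then compound plus 1nM isoproterenol agonist mix for 0.5hr RT. Homogeneous time-resolved fluorescence cAMP detection after 1hr, expressed as 665/615 nm ratio.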

[17] = target: D(2) dopamine receptor (Homo sapiens) (UniProt P14416); experiment: Dopamine D2 receptor (DRD2) small molecule agonists, cell-based qHTS assay (AID 1963594); further: nearly all actives have a fitted effect of over 35% in size; further: potency means the concentration at half of the fitted maximal effect
How it was run: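 cAMP accumulation in DRD2-HEK293 cells measured by HTRF after 1 h detection; compounds added 10 min before NKH477 (200nM […]) forskolin-analogue stimulation, 30 min at room temperature, with Ro20-1724 present at 0.1 mM final.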

[18] = target: D(2) dopamine receptor (Homo sapiens) (UniProt P14416); experiment: Dopamine D2 receptor (DRD2) small molecule antagonists, cell-based qHTS assay (AID 1963595; active means well fitted inhibition curve with a large enough effect in the signal ratio in the repeat runs, with a control signal flat; the % refers to the signal ratio)
How it was run: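 Cells were plated and grown for 24 h at 37 °C. Ro20-1724 (0.1 mM final) went in first, then compound for 10 min. NKH477 (200 nM) with quinpirole (12 nM) followed for 30 min at RT, then HTRF detection reagents for 1 h.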

[19] = target: 5-hydroxytryptamine receptor 2A (Homo sapiens) (UniProt P28223); experiment: 5-hydroxytryptamine receptor 2A (HTR2A) small molecule antagonists, cell-based qHTS assay (AID 1963586); further: nearly all actives have a fitted effect of over 45% in size
How it was run: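 CHO cells stably expressing human HTR2A were plated for 18 h at 37 C, then loaded with calcium dye for 1 h. Compounds were preincubated 5 min at room temperature before DOI (4 nM solution) was added. Kinetic fluorescence was read for 3 min.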

[20] = target: KiSS-1 receptor (Homo sapiens) (UniProt Q969F8); experiment: Human kisspeptin (KISS1R) small molecule agonists, calcium flux assay in KISS1R-HEK293 cells (AID 1920064; active means well fitted curve in the direction sought with a large enough effect in the repeat runs; an effect the other way counts as inactive or inconclusive)
How it was run: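 Triplicate 15-concentration series were applied to dye-loaded human KISS1R HEK293 cells, and agonist-evoked calcium fluorescence was captured for 3 min.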

Measured: Potency

Chain of Gonadotropin-releasing hormone receptor (Homo sapiens) (P30968 whole entry, looked up): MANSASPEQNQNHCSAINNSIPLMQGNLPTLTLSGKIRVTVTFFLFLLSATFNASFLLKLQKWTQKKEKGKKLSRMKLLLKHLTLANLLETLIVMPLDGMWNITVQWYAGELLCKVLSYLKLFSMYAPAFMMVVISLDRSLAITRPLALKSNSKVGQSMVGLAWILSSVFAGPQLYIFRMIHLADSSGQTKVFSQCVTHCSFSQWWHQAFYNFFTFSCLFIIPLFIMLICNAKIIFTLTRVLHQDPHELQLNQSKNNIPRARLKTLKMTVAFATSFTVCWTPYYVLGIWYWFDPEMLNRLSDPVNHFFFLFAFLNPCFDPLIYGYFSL
Chain of Muscarinic acetylcholine receptor M1 (Homo sapiens) (P11229 whole entry, looked up): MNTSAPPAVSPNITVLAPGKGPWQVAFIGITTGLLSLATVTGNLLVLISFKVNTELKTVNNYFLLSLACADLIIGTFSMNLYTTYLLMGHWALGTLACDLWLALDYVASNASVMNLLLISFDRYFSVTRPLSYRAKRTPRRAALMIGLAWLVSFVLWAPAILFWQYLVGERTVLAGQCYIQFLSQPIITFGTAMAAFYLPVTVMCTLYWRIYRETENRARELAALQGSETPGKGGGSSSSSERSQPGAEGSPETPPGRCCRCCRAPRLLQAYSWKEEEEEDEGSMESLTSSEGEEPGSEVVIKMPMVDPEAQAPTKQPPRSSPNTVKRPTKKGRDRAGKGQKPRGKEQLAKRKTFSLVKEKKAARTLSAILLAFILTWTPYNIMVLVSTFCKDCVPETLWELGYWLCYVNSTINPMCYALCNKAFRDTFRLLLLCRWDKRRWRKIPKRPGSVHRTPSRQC
Chain of 5-hydroxytryptamine receptor 2A (Homo sapiens) (P28223 whole entry, looked up): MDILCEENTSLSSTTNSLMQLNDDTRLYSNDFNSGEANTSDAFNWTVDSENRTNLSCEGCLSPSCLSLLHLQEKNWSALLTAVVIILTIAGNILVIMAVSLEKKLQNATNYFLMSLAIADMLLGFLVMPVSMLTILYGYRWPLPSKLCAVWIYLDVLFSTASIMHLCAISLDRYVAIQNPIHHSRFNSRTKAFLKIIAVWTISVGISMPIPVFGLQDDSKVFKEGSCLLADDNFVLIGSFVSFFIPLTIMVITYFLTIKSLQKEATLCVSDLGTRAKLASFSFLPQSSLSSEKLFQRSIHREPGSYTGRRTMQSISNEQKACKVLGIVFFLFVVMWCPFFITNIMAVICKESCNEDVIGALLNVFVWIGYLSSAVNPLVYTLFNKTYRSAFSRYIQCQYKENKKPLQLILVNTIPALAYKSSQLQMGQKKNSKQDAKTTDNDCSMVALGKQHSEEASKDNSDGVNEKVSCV
Chain of Beta-2 adrenergic receptor (Homo sapiens) (P07550 whole entry, looked up): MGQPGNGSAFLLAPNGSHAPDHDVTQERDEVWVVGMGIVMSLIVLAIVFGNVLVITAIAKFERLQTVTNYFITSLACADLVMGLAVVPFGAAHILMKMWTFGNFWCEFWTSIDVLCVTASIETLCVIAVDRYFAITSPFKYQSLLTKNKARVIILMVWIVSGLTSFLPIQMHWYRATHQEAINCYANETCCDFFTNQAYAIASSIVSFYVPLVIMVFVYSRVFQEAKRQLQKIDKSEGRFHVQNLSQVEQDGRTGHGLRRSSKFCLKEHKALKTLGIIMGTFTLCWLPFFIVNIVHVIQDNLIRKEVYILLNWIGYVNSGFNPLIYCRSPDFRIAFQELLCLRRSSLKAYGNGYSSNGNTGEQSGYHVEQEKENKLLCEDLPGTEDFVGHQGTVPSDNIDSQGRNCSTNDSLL
Chain of D(2) dopamine receptor (Homo sapiens) (P14416 whole entry, looked up): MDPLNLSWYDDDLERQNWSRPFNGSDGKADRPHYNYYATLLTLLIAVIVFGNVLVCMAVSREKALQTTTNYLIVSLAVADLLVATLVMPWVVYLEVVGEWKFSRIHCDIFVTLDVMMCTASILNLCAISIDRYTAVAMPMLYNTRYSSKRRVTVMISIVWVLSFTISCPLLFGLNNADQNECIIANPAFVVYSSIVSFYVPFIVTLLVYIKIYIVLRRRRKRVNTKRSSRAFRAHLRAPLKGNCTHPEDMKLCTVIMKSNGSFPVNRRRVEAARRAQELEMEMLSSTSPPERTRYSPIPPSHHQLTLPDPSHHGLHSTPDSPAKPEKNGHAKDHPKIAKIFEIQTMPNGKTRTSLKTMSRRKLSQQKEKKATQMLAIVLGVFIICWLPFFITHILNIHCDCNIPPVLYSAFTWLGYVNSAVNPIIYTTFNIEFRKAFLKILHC
Chain of KiSS-1 receptor (Homo sapiens) (Q969F8 whole entry, looked up): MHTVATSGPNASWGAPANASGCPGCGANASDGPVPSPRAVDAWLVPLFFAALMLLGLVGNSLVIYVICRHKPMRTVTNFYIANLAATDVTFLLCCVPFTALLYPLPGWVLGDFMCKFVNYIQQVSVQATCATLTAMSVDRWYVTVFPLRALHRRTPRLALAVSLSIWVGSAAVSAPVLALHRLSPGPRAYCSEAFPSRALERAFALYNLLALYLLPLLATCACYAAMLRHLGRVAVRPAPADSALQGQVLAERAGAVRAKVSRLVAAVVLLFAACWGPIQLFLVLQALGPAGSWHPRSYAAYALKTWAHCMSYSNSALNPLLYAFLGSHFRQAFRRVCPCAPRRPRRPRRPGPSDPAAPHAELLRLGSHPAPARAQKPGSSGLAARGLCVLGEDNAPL

CCCCOC(=O)/C=C\C(=O)OCCCC
active: [2] 25.2 µM
inactive: [1] | [3] | [4] | [5] | [6] | [7] | [8] | [9] | [10] | [11] | [12] | [13] | [14] | [15] | [16] | [17] | [18]

CC(=O)OCC(=O)[C@@]1(O)CCC2C3CCC4=CC(=O)CC[C@]4(C)C3[C@@H](O)C[C@@]21C (some centres undefined)
inactive: [1] | [2] | [3] | [4] | [5] | [6] | [7] | [8] | [9] | [10] | [19] | [11] | [12] | [14] | [15] | [16] | [17] | [18]

CN=C(NC#N)NCCSCc1csc(N=C(N)N)n1
active: [17] 19.9 µM
inactive: [1] | [2] | [3] | [4] | [5] | [6] | [7] | [8] | [9] | [10] | [19] | [11] | [12] | [13] | [14] | [15] | [16] | [18]

CNS(=O)(=O)CCc1ccc2[nH]cc(C3CCN(C)CC3)c2c1
inactive: [1] | [2] | [3] | [20] | [6] | [8] | [9] | [10] | [11] | [12] | [13] | [14] | [15] | [17] | [18]

Nc1ccnc(=O)[nH]1
inactive: [1] | [2] | [3] | [4] | [5] | [6] | [7] | [8] | [9] | [10] | [19] | [11] | [12] | [13] | [14] | [15] | [16] | [17] | [18]

Cc1cc(N)c2cc(NC(=O)Nc3ccc4nc(C)cc(N)c4c3)ccc2n1
inactive: [1] | [2] | [3] | [4] | [5] | [6] | [7] | [8] | [9] | [10] | [19] | [11] | [12] | [13] | [14] | [15] | [17]

COC(=O)CS
active: [2] 52.4 µM
inactive: [1] | [3] | [4] | [5] | [6] | [7] | [8] | [9] | [10] | [19] | [11] | [12] | [13] | [14] | [16] | [17] | [18]
